# PubChem BioAssay (NCATS)
# Inconclusive results are not listed. Where a call stands in place of a potency, no number is given. Unmarked numbers belong to inactive results. The source made the active and inactive calls. The call rests on the fitted dose curve; in most records, active means well fitted inhibition curve with a large enough effect; inconclusive means small, poorly fitted or top-dose-only effect; inactive means no such curve, though single readings can be large or run the other way.
# Target: Rap guanine nucleotide exchange factor 3 (Homo sapiens) (UniProt O95398)
# Sequence (O95398 whole entry, looked up): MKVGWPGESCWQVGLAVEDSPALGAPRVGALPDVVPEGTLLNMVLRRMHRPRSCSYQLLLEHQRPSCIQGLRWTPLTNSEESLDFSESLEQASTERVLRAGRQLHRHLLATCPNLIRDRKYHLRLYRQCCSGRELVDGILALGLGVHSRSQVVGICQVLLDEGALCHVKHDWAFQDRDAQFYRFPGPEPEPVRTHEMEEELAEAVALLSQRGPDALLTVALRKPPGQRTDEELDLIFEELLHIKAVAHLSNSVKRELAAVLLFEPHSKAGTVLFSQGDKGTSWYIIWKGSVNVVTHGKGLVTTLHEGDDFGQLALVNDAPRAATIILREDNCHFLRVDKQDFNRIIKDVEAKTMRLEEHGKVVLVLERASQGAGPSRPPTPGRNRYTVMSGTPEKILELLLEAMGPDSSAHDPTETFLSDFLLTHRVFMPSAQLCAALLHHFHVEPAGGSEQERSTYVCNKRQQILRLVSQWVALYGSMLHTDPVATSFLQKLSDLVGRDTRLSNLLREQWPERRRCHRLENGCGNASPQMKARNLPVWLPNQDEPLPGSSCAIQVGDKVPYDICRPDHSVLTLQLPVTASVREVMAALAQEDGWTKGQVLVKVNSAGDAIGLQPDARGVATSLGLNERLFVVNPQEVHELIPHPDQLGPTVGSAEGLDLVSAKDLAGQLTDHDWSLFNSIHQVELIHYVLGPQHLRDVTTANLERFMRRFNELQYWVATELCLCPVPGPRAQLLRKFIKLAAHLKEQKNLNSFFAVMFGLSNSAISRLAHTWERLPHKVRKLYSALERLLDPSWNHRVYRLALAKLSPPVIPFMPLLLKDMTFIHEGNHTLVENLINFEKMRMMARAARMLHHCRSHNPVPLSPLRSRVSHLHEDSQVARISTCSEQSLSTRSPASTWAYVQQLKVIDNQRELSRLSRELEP
# Assay: Counterscreen qHTS for antagonist of cAMP-regulated guanine nucleotide exchange factor 3 (EPAC1) (AID 1645888);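 further: fluorescence loss as bound BODIPY-GDP is released from Rap1B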
# Procedure, shortened: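 Rap1B–BODIPY-GDP (250 nM) with 50 uM GDP; compounds pin-transferred to 9.74 nM–152 uM final (activator) or from 7.32 nM upwards (inhibitor). Fluorescence Ex/Em 480/540 nm read at 5 and 30 min, then after adding cAMP or buffer, at room temperature.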
smiles,measurement,value
COc1cc(C)nc(N2CCCC(C(=O)Nc3cc(Cl)ccc3OC)C2)n1 (stereo unspecified),Potency,inactive
